Screening data from PubChem BioAssay.
This is a sample that favours compounds with a hit; in the whole collection about 11% have one here.
BAZ2B inh = blocks human BAZ2B. Q9UIF8. AlphaScreen BAZ2B-H3K14Ac peptide displacement. Potency, µM (highest dose often 114 µM), for the others: at the top dose activity change, negative = inhibition, usual class: inhibitors. 4.4% of 360,000 active; also: % is scaled to controls: 0 for no effect and ±100 for the full control effect; nearly all actives have a fitted effect of over 60% in size
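BAZ2B (50 nM) with biotin-H3(5-23)K14Ac peptide (50 nM) in PBS pH 7.4, 0.01% Tween-20, preformed 30 min, then compound 30 min at room temperature; top concentration 110uM. AlphaScreen streptavidin donor/nickel chelate acceptor beads (10 ug/mL final), 20 min dark, signal read.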
G9a inh = blocks human histone lysine methyltransferase G9a; Q96KQ7; Potency, µM (top dose mostly 102 µM), without a hit: top-dose activity, negative = inhibition, usual class: inhibitors; 8.8% of 350,000 active; AID 504332; G9a H3K9 monomethylation, AlphaScreen, 2 h; also: % is scaled to controls: 0 for no effect and ±100 for the full control effect; nearly all actives have a fitted effect of over 75% in size
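AlphaScreen detection with an anti-monomethyl H3K9 antibody quantified product after a 2 h room-temperature reaction containing 500 nM biotinylated H3K9 peptide, 20 µM SAM and 20 nM enzyme, which had been preincubated 15 min with compound.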
VDR inh = vitamin D3 receptor (human) inhibition. 0.93% of 400,000 active. Potency, µM, for the others: max response, negative = inhibition, actives largely listed as inhibitors. P11473. AID 504847. VDR-SRC2-3 peptide fluorescence polarization, 2 h; also: % is scaled to controls: 0 for no effect and ±100 for the full control effect
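FP read-out; VDR + SRC2-3 coactivator peptide; 23 nl compound by pintool; 2 h RT incubation; reagents held at 4 deg C, protected from light.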
JMJD2A Tudor inh = JMJD2A Tudor domain (human) inhibition | O75164 | 4.4% of 390,000 active | AlphaScreen JMJD2A-Tudor / H3K4me3 peptide binding | Potency, µM (titrated, usually from 114 µM), inactives show at the top dose activity change, negative = inhibition, hits mostly inhibitors; also: % is scaled to controls: 0 for no effect and ±100 for the full control effect; nearly all actives have a fitted effect of over 50% in size
PLK1 PBD inh = PLK1 (human) polo-box domain binding inhibition. P53350. Plk1 PBD binding of FITC phosphopeptide, fluorescence polarization. Potency, µM, for inactives: max response, negative = inhibition, usual class: inhibitors. 2.8% of 360,000 active. AID 720504; also: series mostly up to about 57 µM; % is scaled to controls: 0 for no effect and ±100 for the full control effect; nearly all actives have a fitted effect of over 65% in size
HP1b chromo inh = HP1-beta chromodomain-methylated histone interaction inhibition | AlphaScreen HP1-beta / biotin-H3K9me3 peptide binding | P83916 | AID 540317 | Potency, µM (top dose mostly 114 µM), for the others: top-dose activity change, negative = inhibition, most hits filed as inhibitors | 0.56% of 390,000 active; also: nearly all actives have a fitted effect of over 70% in size
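Compound inhibition of the preformed complex between 50 nM HP1-beta and 50 nM biotinylated H3K9me3 peptide was read by AlphaScreen. Buffer was PBS pH 7.4 with 0.01% Tween-20. Incubations ran 30 min at room temperature, with 10 ug/mL donor/acceptor beads.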
The depositor's hits bear a star; ! = not active in a repeat; [ ] = dose if it differs, or a comment. Calls follow the shape of the dose curve; as a rule, active = well fitted curve in the direction sought with a large enough effect; inconclusive = small, poorly fitted or top-dose-only effect, or another doubt; inactive = no such curve, though single readings can be large; an effect the other way counts as inactive or inconclusive. Potency is read from the fitted curve at half-maximal effect.

For O=C(O)COc1ccccc1/C=N/Nc1ccc(S(=O)(=O)Nc2ccc(Cl)cc2)cc1[N+](=O)[O-] the results were BAZ2B inh 35µM*, G9a inh 35µM*, VDR inh -25%, JMJD2A Tudor inh inconclusive, PLK1 PBD inh inconclusive and HP1b chromo inh inconclusive.
For COc1ccc(CN2CCNC(=O)C2CC(=O)NCC2CCOCC2)c(C)c1C (configuration not stated) the results were BAZ2B inh 1%, G9a inh 84%, VDR inh -13%, JMJD2A Tudor inh 2%, PLK1 PBD inh -5% and HP1b chromo inh 38%.
For CCc1ccc2c(c1)C1(NN=C(c3cccc4ccccc34)S1)C(=O)N2 (configuration not stated) the results were BAZ2B inh 20µM* and G9a inh inconclusive.
Screening COc1cccc(CNC(=O)CN2C(=O)CSc3c2c(C)nn3-c2ccccc2)c1OC returned BAZ2B inh -3%, G9a inh -1%[59 µM], VDR inh 15%, JMJD2A Tudor inh -7% and HP1b chromo inh 34%.
`Cc1nn(-c2ccccc2)c2[nH]c(=O)c(CNc3ccc4c(c3)OCCO4)cc12` gave BAZ2B inh 35µM*, G9a inh 11µM*, VDR inh -4%, JMJD2A Tudor inh inconclusive, PLK1 PBD inh -14% and HP1b chromo inh -36%.
Screening NC/C=C\C(=O)O returned G9a inh 13µM*! and VDR inh 6%.
For CC12CC(c3ccccc3O1)N(C(=O)c1ccco1)C(=S)N2c1ccccc1 (configuration not stated) the results were BAZ2B inh inconclusive, G9a inh 40µM*, VDR inh 21%, JMJD2A Tudor inh -28%, PLK1 PBD inh -2% and HP1b chromo inh -1%.
For Cc1ccc(CN2CCNC(=O)C2CC(=O)NC2CCCCCC2)cc1 (configuration not stated) the results were BAZ2B inh -23%, G9a inh 56µM*, VDR inh inconclusive, JMJD2A Tudor inh -23%, PLK1 PBD inh -14% and HP1b chromo inh 57%.
N#C/C(=C\c1ccc(Cl)cc1)c1nc2ccccc2[nH]1 was read as BAZ2B inh -8%, G9a inh 30%[59 µM], VDR inh -26%, JMJD2A Tudor inh -35% and HP1b chromo inh 29%.
`C/C(=N\NC(=O)c1cccc(S(=O)(=O)Nc2ccccc2Cl)c1)c1ccc(-n2ccnc2)cc1` gave BAZ2B inh 5%, G9a inh 9%[12.7 µM], VDR inh 1%, JMJD2A Tudor inh -21%, PLK1 PBD inh -13% and HP1b chromo inh 34%.
`O=C1/C(=C\c2ccco2)SC(=S)N1c1ccccc1` gave BAZ2B inh inconclusive, G9a inh 50µM*, VDR inh 4%, JMJD2A Tudor inh -24%, PLK1 PBD inh -10% and HP1b chromo inh inconclusive.
Screening COc1ccc(S(=O)(=O)N/N=C(/C)c2ccncc2)cc1 returned BAZ2B inh 0%, G9a inh 7.1µM*, VDR inh 33%, JMJD2A Tudor inh -9%, PLK1 PBD inh -19% and HP1b chromo inh 59%.
`Cc1ccc(NC(=O)C2CCCN(S(=O)(=O)c3ccc(C)cc3)C2)cc1` (configuration not stated) gave BAZ2B inh 1%, G9a inh 3%[59 µM], VDR inh 4%, JMJD2A Tudor inh -5% and HP1b chromo inh 29%.
Screening S=C(NC1CCCCCC1)NC1CCCC1 returned BAZ2B inh -6%, G9a inh -2%, VDR inh -1%, JMJD2A Tudor inh -11%, PLK1 PBD inh -13% and HP1b chromo inh 0%.
COc1ccc(/C=C2/CSC/C(=C/c3ccc(OC)c(OC)c3)C2=O)cc1OC was read as VDR inh inconclusive, JMJD2A Tudor inh -13%, PLK1 PBD inh -5% and HP1b chromo inh 10%.
`N#C/C(=C(/O)CO/N=C/c1ccccc1Cl)c1nc2ccccc2[nH]1` gave BAZ2B inh -4%, G9a inh -8%, VDR inh -3%, JMJD2A Tudor inh -12%, PLK1 PBD inh -3% and HP1b chromo inh 33%.
Screening COc1ccc(C2NC(=O)CS2)cc1 (configuration not stated) returned BAZ2B inh -2%, G9a inh -12%[59 µM], VDR inh -3%, JMJD2A Tudor inh -6%, PLK1 PBD inh -8% and HP1b chromo inh 30%.
Cc1ccc(Cl)cc1N1CCN(CCCNC(=O)Cn2ncc3c([nH]c4ccccc43)c2=O)CC1 was read as BAZ2B inh -2%, G9a inh -5%[59 µM], VDR inh -1%, JMJD2A Tudor inh -16% and HP1b chromo inh 17%.
Screening Cc1ccc(NS(=O)(=O)c2ccc3c(c2)CCC(=O)N3)cc1F returned JMJD2A Tudor inh -26%.
Screening CCn1cnc2cc(NC(=O)c3cccs3)ccc21 returned BAZ2B inh -17%, G9a inh 1%, VDR inh 1%, JMJD2A Tudor inh 0%, PLK1 PBD inh -15% and HP1b chromo inh 19%.
CC(=O)Nc1sc(N/N=C\c2cccc(Cl)c2)nc1-c1cccs1 was read as BAZ2B inh -32%, G9a inh 10µM*, VDR inh 7.1µM*, JMJD2A Tudor inh inconclusive, PLK1 PBD inh inconclusive and HP1b chromo inh inconclusive.
For COc1cc(/C=N/Nc2nc(=O)[nH]nc2C)cc(OC)c1O the results were BAZ2B inh 3%, G9a inh inconclusive, VDR inh 12%, JMJD2A Tudor inh inconclusive, PLK1 PBD inh 21µM* and HP1b chromo inh -13%.
`FC(F)(F)c1cccc(OCCN2CCN(Cc3ccccc3)CC2)c1` gave BAZ2B inh 50µM*, G9a inh 11µM*, VDR inh 13%, JMJD2A Tudor inh 0.89µM*, PLK1 PBD inh 2% and HP1b chromo inh inconclusive.
For O=C(Nc1oc2ccc(Cl)cc2c(=O)c1-c1ccc(F)cc1)c1ccco1 the results were BAZ2B inh -11%, G9a inh 3%, VDR inh -3%, JMJD2A Tudor inh -1%, PLK1 PBD inh -10% and HP1b chromo inh 38%.
Cc1cccc(C)c1NC(=O)[C@H](C)N was read as G9a inh 35%[21.5 µM] and VDR inh -7%.
